The text below walks through data of PubChem BioAssay AID434989 (The Scripps Research Institute Molecular Screening Center, 2010).

About 1,400 (0.42%) of roughly 330,000 compounds were called active.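 The calls were made as follows: active = inhibition above its plate's threshold, mean inhibition of all tested compounds on the plate plus 3 SD (cut at about 37% in these data); inactive = the rest.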 The entries come from a sample that favours actives as a whole.

Orexin/Hypocretin receptor type 1 (Homo sapiens), sequence (O43613 whole entry, looked up): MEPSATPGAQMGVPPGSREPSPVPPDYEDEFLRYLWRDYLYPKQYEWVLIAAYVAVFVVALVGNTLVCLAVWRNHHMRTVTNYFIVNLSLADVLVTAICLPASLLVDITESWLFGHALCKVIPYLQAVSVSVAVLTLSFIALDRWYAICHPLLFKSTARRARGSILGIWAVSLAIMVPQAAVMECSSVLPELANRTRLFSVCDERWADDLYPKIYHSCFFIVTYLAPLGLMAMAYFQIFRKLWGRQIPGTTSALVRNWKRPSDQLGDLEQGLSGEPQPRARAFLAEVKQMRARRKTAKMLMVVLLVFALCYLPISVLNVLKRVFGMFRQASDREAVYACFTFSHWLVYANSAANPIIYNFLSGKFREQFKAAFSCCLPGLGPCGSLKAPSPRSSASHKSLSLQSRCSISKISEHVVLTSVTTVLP

The assay concerns the target Orexin/Hypocretin receptor type 1 (Homo sapiens) (UniProt O43613). Briefly: OX1R (HCRTR1) antagonists, primary screen, fluorescence, CHO/OX1R cells, Fluo-8 calcium, orexin A (AID 434989).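 Also: 0% = orexin A challenge wells and 100% = SB-334867-A antagonist wells.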 The conditions noted are these: Fluo-8 calcium fluorescence, at 5 µM, active compounds read high.
One may read the inhibition as the relative decrease from the control value, in per cent. Consider `Nc1ncnc2c1ncn2[C@@H]1O[C@H](CNCc2cccn2-c2nccs2)[C@@H](O)[C@H]1O`, for which the inhibition was -6.54% (inactive).

Take `CCC1CCCCN1C(=S)NC(=O)c1ccco1` (centres undefined): the inhibition is 5.19% (inactive).

As for `N#C/C(=C/c1ccc(N2CCCCC2)o1)C(=O)NCCc1c[nH]c2ccccc12`, the inhibition was 61.6% (active).

For `COc1cccc2sc3cc(NCC[C@@H]4CCCN4C)ccc3c(=O)c12`, the inhibition was -2.27% (inactive).

Turning to `COc1cc(OC)c(C(=O)NNC(=O)c2ccccc2-n2cccc2)cc1OC`, the inhibition was -4.23% (inactive).

For the molecule `COc1cc(/C=C2/SC(=S)N(Cc3ccccc3)C2=O)cc(OC)c1O`, the inhibition was 31.2% (inactive).

For the molecule `Cc1ccc(CNC(=O)Cn2cnc3c(NCc4ccccc4)ncnc32)o1`, the inhibition was 10.5% (inactive).

As to `CC(C)(C)NS(=O)(=O)NC(=O)C1=C(N2CCCC2)COC1=O`, the inhibition was -2.12% (inactive).

As to `COc1ccc(CCNC(=O)c2cc3sccc3n2C)cc1OC`, the inhibition is -27.4% (inactive).

On to `CC[C@]12c3[nH]c4ccc(Cl)cc4c3CCN1C(=O)[C@@H](CC(=O)NCCCOC)C[C@@H]2C(=O)N1CCN(C(=O)C2CC2)CC1`, for which the inhibition is -13.7% (inactive).

On to `Cc1ccccc1S(=O)(=O)N1[C@@H](c2cccc(Cl)c2)C(C(=O)O)=CC[C@H]1c1ccc(Cl)cc1`, for which the inhibition was 52.1% (active).

As to `Cc1noc(C)c1NC(=O)Nc1cccc2c1O[C@H](CN(C)C(=O)Nc1ccccc1)[C@@H](C)CN([C@H](C)CO)C2=O`, the inhibition is 1.33% (inactive).

Regarding `CC(=O)N1CCCc2cc(S(=O)(=O)N3CCCC(C(=O)N4CCN(c5cccc(Cl)c5)CC4)C3)ccc21` (centres undefined), the inhibition was 72.6% (active).

For the molecule `COc1ccc(NC(=O)CNc2cc(S(=O)(=O)N3CCOCC3)ccc2N2CCOCC2)c(OC)c1`, the inhibition is -10.3% (inactive).

For `COc1cccc(/C=N/Nc2cc(C)nc(-c3ccccc3O)n2)c1O`, the inhibition was 93.8% (active).

As to `CC[C@@H](C)[C@@H]1CN([C@@H](C)CN2CCC[C@H]2CN2C(N)=NC[C@H]2C(C)C)C(=N)N1CCc1ccc(Cl)c(Cl)c1`, the inhibition was -14.1% (inactive).

Regarding `O=C(Nc1nccs1)C1CCCN1S(=O)(=O)c1cccc2cccnc12` (centres undefined), the inhibition is -11.2% (inactive).

As for `Cc1ccc(NC(=O)OCc2cncs2)cc1`, the inhibition is -7.33% (inactive).

As to `Cc1c(NC(=O)C(C)OC(=O)c2ccccc2O)c(=O)n(-c2ccccc2)n1C` (centres undefined), the inhibition was -6.55% (inactive).

As for `CCN(CC(=O)NC(C)C)C(=O)c1cc(S(=O)(=O)N2CCCCC2)ccc1N1CCCCC1`, the inhibition is -37.7% (inactive).

On to `COc1cccc(C(=O)OCC(=O)c2[nH]c(C)c(C(C)=O)c2C)c1`, for which the inhibition was 11% (inactive).

On to `Cc1cc(N2CCCC2)ccc1NC(=O)COc1ccc(Cl)cc1`, for which the inhibition is 23.4% (inactive).

For the molecule `COC(=O)c1ccc(C)c(NC(=O)Cn2c(C)csc2=O)c1`, the inhibition is -20% (inactive).

For `COc1cccc(OCc2cc(C(=O)N3CCN(C(=O)c4ccco4)CC3)no2)c1`, the inhibition was -6.35% (inactive).
